Screening results deposited in PubChem BioAssay by National Center for Advancing Translational Sciences (NCATS).
ALOX12 inhib – inhibitors of human 12-lipoxygenase (ALOX12) | purified 12-hLO, xylenol orange hydroperoxide absorbance | Potency, µM (series often up to 57.1 µM), for inactives: at the highest dose activity change, negative = inhibition, actives largely listed as inhibitors | P18054 | hit rate 0.12% among 150,000; further: potency means the concentration at half of the fitted maximal effect; nearly all actives have a fitted effect of over 55% in size
Target sequence (P18054 whole entry, looked up): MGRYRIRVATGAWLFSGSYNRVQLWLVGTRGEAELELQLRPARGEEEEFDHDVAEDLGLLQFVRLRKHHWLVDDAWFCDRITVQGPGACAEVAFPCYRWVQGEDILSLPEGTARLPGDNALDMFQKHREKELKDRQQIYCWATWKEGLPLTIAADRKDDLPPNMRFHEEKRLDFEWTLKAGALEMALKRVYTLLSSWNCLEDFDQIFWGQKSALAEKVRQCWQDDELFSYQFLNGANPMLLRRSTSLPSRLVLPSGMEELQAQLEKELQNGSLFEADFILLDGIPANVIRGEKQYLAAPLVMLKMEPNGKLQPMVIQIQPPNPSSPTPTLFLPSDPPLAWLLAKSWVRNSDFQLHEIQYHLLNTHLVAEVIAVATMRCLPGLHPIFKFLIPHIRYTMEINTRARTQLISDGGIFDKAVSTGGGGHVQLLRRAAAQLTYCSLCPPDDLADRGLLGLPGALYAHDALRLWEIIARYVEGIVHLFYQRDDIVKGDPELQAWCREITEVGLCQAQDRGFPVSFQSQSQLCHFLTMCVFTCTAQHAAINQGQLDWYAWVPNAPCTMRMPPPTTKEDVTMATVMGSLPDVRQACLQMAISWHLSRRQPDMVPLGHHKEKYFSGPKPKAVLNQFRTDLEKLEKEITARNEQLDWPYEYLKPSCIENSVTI
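150 nM 12hLO, 25 mM Hepes pH 7.0 + 0.01% Triton X-100; cpd preinc 15 min RT; 40 uM arachidonic acid, 30 min RT; Fe-XO 30 min; A573/A405 ratio as read-out.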
HPGD block – blocks human HPGD enzyme activity; purified HPGD, NADH fluorescence kinetic, PGE2 substrate; hit rate 4.3% among 150,000; P15428; AID 894; Potency, µM, for inactives: top-dose activity change, negative = inhibition, actives largely listed as inhibitors; active means well fitted inhibition curve with a large enough effect, not every such curve was filed as active; inconclusive means small, poorly fitted or top-dose-only effect, or another doubt; inactive means no such curve, though single readings can be large or run the other way; further: potency means the concentration at half of the fitted maximal effect
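20 nM HPGD preincubated 15 min at room temperature with compound in 50 mM Tris-HCl pH 8, 0.01% Tween 20. Started with 1 mM NAD+ and 30 uM prostaglandin E2; NADH fluorescence (360/450 nm) read 5 times over 30-s intervals, last minus first.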
IMPase inh – IMPase inhibition in cells | inhibition (IP1 accumulation), % at 46.1 µM | 120,000 tested, under 10 active | CHO-M1 cells, IP1 accumulation, HTRF TR-FRET ratio | P97697 | AID 901; active means well fitted curve in the direction sought with a large enough effect in the signal ratio, not every such curve was filed as active; inconclusive means small, poorly fitted or top-dose-only effect, or a change in a side signal; inactive means no such curve, though single readings can be large or run the other way; the % refers to the signal ratio;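 further: cells stimulated with carbachol in lithium chloride buffer; plate controls were DMSO basal wells for no effect and reference inhibitor wells for full effect; higher means more IMPase inhibition seen as more IP1 and lower FRET ratio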
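Cellular IMPase inhibition is scored as a rise in cytosolic IP1, detected by competitive TR-FRET between d2-labelled IP1 and a europium anti-IP1 antibody. M1-expressing CHO cells were stimulated with carbachol for 30 min at 37C, with lithium (50 mM LiCl) present in the buffer.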
ALOX15B inhib – blocks human 15-lipoxygenase 2 activity | O15296 | purified 15hLO-2, xylenol orange hydroperoxide absorbance | Potency, µM (top dose mostly 57.1 µM), for inactives: at the highest dose activity change, negative = inhibition, most hits filed as inhibitors | hit rate 0.56% among 110,000 | AID 881; further: potency means the concentration at half of the fitted maximal effect; nearly all actives have a fitted effect of over 60% in size
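Screening format was qHTS against 50 nM purified 15hLO-2 in Hepes pH 7.5 with detergent. Activity follows hydroperoxide formation from 45 uM arachidonic acid, measured as 573:405 nm absorbance ratio of the ferric-xylenol orange complex.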
IMPase Li cell – IMPase inhibition in cells with lithium potentiation. CHO-M1 cells, IP1 TR-FRET (IP-One), carbachol + lithium. Potency, µM (highest dose often 59.4 µM), for inactives: at the highest dose activity, negative = IMPase inhibition, usual class: inhibitors. hit rate 0.35% among 210,000. AID 1457;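 further: IP1 builds up when IMPase is blocked and the TR-FRET signal falls; potency means the concentration at half of the fitted maximal effect; plate controls were basal vehicle for no effect and high inhibitor control for full effect; nearly all actives have a fitted effect of over 50% in size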
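Readout is a homogeneous TR-FRET IP1 immunoassay (Ex 320, Em 665 and 620), where raised cytosolic IP1 lowers signal. Cells were CHO-M1 treated 30 min at 37C with test compounds plus a little lithium; AC50 values came from Hill-equation fitting.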
PNC inhibitor – blocks assembly of the perinucleolar compartment | PC3M PTB-GFP, PNC prevalence imaging, 16 h; hits give low values | activity change (PNC), negative = inhibition, % at 10 µM | hit rate 3.1% among 140,000 | AID 2417;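 active means readout at or below -70, meaning at least 70% loss of cells showing the perinucleolar compartment, a nuclear body marking cancer cells; inconclusive means readout between -30 and a set limit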;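 further: plate controls were DMSO wells for no effect and camptothecin positive control wells for full effect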
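Read-out is percentage of cells bearing a perinucleolar compartment, from automated 20x imaging of fixed, Hoechst-stained PC3M PTB-GFP cells. Cells were seeded 4 h, then exposed 16 h to compound (23 nl of library stock) in duplicate plates.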
Active calls of the source: *; ? = inconclusive; · = not tested or not shown; [ ] = remark or other dose. Hits are enriched below; roughly 5.3% of the tested compounds scored in any of these assays. Unless noted, the call rests on the fitted dose curve; in most records, active means well fitted curve in the direction sought with a large enough effect; inconclusive means small, poorly fitted or top-dose-only effect, or another doubt; inactive means no such curve, though single readings can be large; an effect the other way counts as inactive or inconclusive. Unless noted, on the % scale 0 is the no-effect control and ±100 the full control effect.

SMILES	ALOX12 inhib	HPGD block	IMPase inh	ALOX15B inhib	IMPase Li cell	PNC inhibitor
COc1ccccc1/C=c1\sc2nc(-c3ccccc3OC)nn2c1=O	-10.7%	-7.6%	0.0	-8.2%	11.6%[38.3 µM]	2.4
O=C(NNC1=C(C(=O)C(F)(F)F)CCC1)c1ccccc1Cl	-4.5%	14.1µM*	3.5	5.4%	2.7%[38.3 µM]	4.6
Cc1nc(N2CCC(C)CC2)c2c(C)c(C(=O)Nc3ccc(C)c(F)c3)sc2n1	·	·	·	·	1.5%	·
CCC/C=C(\CCC)C(NS(=O)(=O)c1ccccc1)c1ccc(C(F)(F)F)cc1 (configuration not stated)	0.5%	-15.6%	·	-13.0%	-2.2%	·
O=C(Nc1ccc2c(c1)C(=O)NC2=O)c1ccc(S(=O)(=O)N2CCCC2)cc1	·	·	·	·	17.7%	·
O=C(O)c1ccc(N2CC3CC(C2)c2cccc(=O)n2C3)c(NC(=S)Nc2ccc(Br)cc2)c1 (configuration not stated)	·	·	·	·	1.4%	·
O=C(COc1ccc(Br)cc1)OCc1nnc(-c2ccccc2)o1	-5.5%	28.2µM*	-1.9	6.4%	-16.5%[38.3 µM]	17.8
CCOC(=O)c1c(NC(=O)CSc2nnc(CNc3ccc(Cl)cc3)o2)sc(C)c1C	1.0%	-4.1%	-0.6	·	11.5%	-107.2*
COc1ccccc1NC(=O)CN(Cc1ccco1)C(=O)c1ccc(Cl)nc1	·	·	·	·	6.8%	·
CCOC(=O)c1cnc(SCc2nc(N)nc(Nc3ccc(C)cc3)n2)nc1N	-14.7%	-26.0%	5.3	3.5%	32.1%[38.3 µM]	-81.2*
Cc1[nH]c2ccccc2c1C(=O)C(=O)N1CC=C(c2ccccc2)CC1	5.6%	?	16.2	·	-0.8%	?
c1ccc2c(c1)[nH]c1c(N3CCCC3)ncnc12	11.7%	-7.9%	12.1	1.7%	47.9%[38.3 µM]	44.7
COc1cc(C(=S)N2CCC(C(N)=O)CC2)ccc1O	-1.7%	17.8µM*	12.6	7.5%[2.29 µM]	7.4%[38.3 µM]	-4.0
COC(=O)c1cccc(N2C(=O)c3ccccc3S2(=O)=O)c1	-14.0%	25.1µM*	-9.3	7.5%	9.6%[38.3 µM]	-8.0
O=C(Cc1ccccc1)Nc1nc(-c2cccc([N+](=O)[O-])c2)cs1	-1.8%	-12.4%	-4.1	·	2.7%	-103.4*
Cc1ccc(N2CCN(C(=O)c3ccccc3)CC2)c(C)c1	-3.8%	4.3%	2.1	-2.9%	23.4%[38.3 µM]	13.1
COc1cccc(/C=C2\SC(N)=NC2=O)c1OS(=O)(=O)c1ccccc1	·	·	·	·	-5.4%	·
O=C(NCc1ccccc1)C1CCC(CNc2c(N3CCCCC3)c(=O)c2=O)CC1 (configuration not stated)	7.3%	20µM*	·	·	-4.0%	30.6
CN(CC(=O)N1CCCCCC1)S(=O)(=O)c1ccc(F)cc1	·	·	·	·	8.1%	·
c1ccc(-c2nc3ccccc3s2)nc1	-1.2%	-22.8%	-5.5	0.7%	-19.9%[38.3 µM]	0.6
Cc1ccc(NS(=O)(=O)c2cc([N+](=O)[O-])ccc2NNC(=S)Nc2cccc(Cl)c2)c(C)c1	?	28.2µM*	-10.0	·	-7.8%	-23.6
CCOC(=O)c1[nH]c(C)c(C(=O)c2cc(F)ccc2F)c1C	-12.7%	?	13.7	-1.6%	5.5%[38.3 µM]	-95.0*
CCOC(=O)c1ccc(N2C(=O)CC(Sc3nnc(C)s3)C2=O)cc1 (configuration not stated)	-6.0%	28.2µM*	-3.2	?	-15.2%[38.3 µM]	-24.7
COc1ccc(/C=N/NC(=O)CC(=O)N/N=C/c2ccc(OC)cc2)cc1	·	·	·	·	-3.8%	·
CCCOc1ccc(C(=O)Nc2nc(C)c(Cc3ccc4c(c3)OCO4)s2)cc1	1.0%	?	·	·	10µM*	?
SMILES	ALOX12 inhib	HPGD block	IMPase inh	ALOX15B inhib	IMPase Li cell	PNC inhibitor
CN1CCN(C(=O)c2ccc(N3CCCC3=O)cc2)CC1	-1.9%	12.6µM*	2.6	4.8%	13.7%[38.3 µM]	39.0
COc1ccc2c(c1)C(=O)c1ccccc1CO2	?	35.5µM*	-2.5	-10.6%	28.0%[38.3 µM]	?
COc1ccccc1NC(=O)c1cnc(Nc2ccccc2OC)c2ccccc12	-1.5%	?	·	·	-0.7%	-85.6*
CN(C)C(=O)c1ccc(-c2nc(NCc3cccnc3)c3ccccc3n2)cc1	-3.0%	15.8µM*	·	2.3%	-1.3%	·
CCN1C(=O)C(O)(CC(=O)c2ccc(-n3cccc3)cc2)c2ccccc21 (configuration not stated)	0.5%	-12.4%	-5.2	·	7.8%	-100.0*
CSCC[C@@H](N)C(=O)O	·	·	·	·	-16.3%	·
Cc1ccc(-c2nnc(SCC#N)n2N)cc1	2.9%	?	-10.1	0.3%	17.4%[38.3 µM]	-82.7*
CN1CCN(C(=O)c2ccc(C(C)(C)C)cc2)CC1	0.1%	11.2µM*	4.1	3.6%	0.1%[38.3 µM]	31.4
N#CCCn1c(=O)cnc2cnc(N3CCNCC3)nc21	2.6%	?	·	-4.6%	-1.2%	·
COC(=O)[C@@H]1CCCN1Cc1nc(Cc2ccccc2F)no1	·	·	·	·	7.8%	·
O=C(N/N=C/c1ccc(N2CCOCC2)cc1)C1CC1	·	·	·	·	-2.8%	·
CCOC(=O)CSC1=C(C#N)C(c2ccc(C)o2)CC(=O)N1 (configuration not stated)	-4.0%	-9.4%	-12.6	·	7.4%	-84.6*
COCC(=O)Nc1nc(-c2ccc([N+](=O)[O-])cc2)cs1	·	·	·	·	-2.5%	·
CCC(=O)NC(NC(=S)Nc1c(C)n(C)n(-c2ccccc2)c1=O)C(Cl)(Cl)Cl (configuration not stated)	-2.5%	-14.9%	3.9	·	-0.3%	?
CC(/C=N/NC(=S)Nc1cccc(S(=O)(=O)N(C)C)c1)c1ccccc1 (configuration not stated)	-5.3%	35.5µM*	·	·	-1.7%	21.8
